A selection: hits, their analogues and other compounds. The true share with any hit is near 3.5%.
TEAD-YAP inh = TEAD-YAP interaction inhibition; HEK-TIYL cells, TEAD-Gal4/YAP UAS-luciferase luminescence; inhibition, % at 9.12 µM; actives 1.4% (n = 640,000); in the data active = inhibition above about 32%;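 note: 0% = median of test compound wells and 100% = reference inhibitor wells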
GPR151 ag = activates the human receptor GPR151; PathHunter beta-arrestin GPR151 cells, luminescence; activation, % at 11.2 µM; actives 1% (n = 650,000); AID 1508602; in the data active = activation above about 4.9%;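 note: 0% = median of compound wells and 100% = cells with positive control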
Target sequence (Q8TDV0 whole entry, looked up): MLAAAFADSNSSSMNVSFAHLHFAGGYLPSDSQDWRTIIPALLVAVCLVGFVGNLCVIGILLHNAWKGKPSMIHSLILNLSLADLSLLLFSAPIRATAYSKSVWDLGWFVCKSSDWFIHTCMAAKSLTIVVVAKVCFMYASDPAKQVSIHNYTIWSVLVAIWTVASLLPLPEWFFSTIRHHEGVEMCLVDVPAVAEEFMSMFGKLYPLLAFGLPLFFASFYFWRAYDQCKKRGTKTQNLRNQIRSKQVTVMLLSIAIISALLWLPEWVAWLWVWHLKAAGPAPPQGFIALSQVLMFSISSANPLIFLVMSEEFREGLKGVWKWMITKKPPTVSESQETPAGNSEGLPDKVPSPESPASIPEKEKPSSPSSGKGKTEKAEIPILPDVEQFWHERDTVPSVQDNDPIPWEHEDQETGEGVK
MITF primary = human MITF inhibition, primary screen | AID 1259374 | inhibition, % at 2.6 µM | actives 0.91% (n = 650,000) | O75030 | AlphaScreen MITF homodimerization, bead proximity signal; in the data active = inhibition above about 50%;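 note: 0% = vehicle wells with protein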
FBW7 activator = activators of human E3 ligase FBW7; Q969H0; AlphaScreen FBW7–phospho-cyclin E peptide binding, activator screen; normalized activity (activation), % at 26.1 µM; actives 0.13% (n = 650,000); AID 1259310; in the data active = normalized activity above about 1.9%;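 note: purified mutant Fbw7 with reduced substrate affinity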
* = called active by the depositor.

SMILES	TEAD-YAP inh	GPR151 ag	MITF primary	FBW7 activator
COc1ccc(-c2cc(NCc3cccc(C(F)(F)F)c3)nc(N)n2)cn1	46*	4	1	0
CC(C)OCc1cc(CN2CCCCC2)c(O)c2ncccc12	86*	-1	104*	-1
O=C(Nc1nc2ccccc2s1)c1ccccc1O	-23	0	-1	0
COCCN=c1scc(-c2cccc3ccccc23)n1/N=C/c1ccc[nH]1	43*	2	10	0
O=C(CCC(=O)N(CC(=O)NC1CCCC1)c1cccc(F)c1)Nc1ccccn1	4	0	3	0
O=C(CNC1CCCC1)NC(c1ccccc1)c1ccccc1	0	-1	11	0
CC1(C2CCN(Cc3ccc4c(c3)CCO4)CC2)NC(=O)NC1=O (centres undefined)	3	3	2	0
O=C(Nc1ccc(-c2nc3cccnc3s2)cc1)C1CC1	75*	-4	10	0
O=C(Nc1nc2c(s1)CCc1ccccc1-2)c1ccco1	-25	0	-25	0
N#C/C(=C\c1cccc(Oc2ccccc2)c1)C(=O)Nc1ccc(S(N)(=O)=O)cc1	-6	-1	-10	0
OC1CCC(Nc2nc(NCc3ccccc3)c3ncn(-c4ccccc4)c3n2)CC1 (centres undefined)	-40	1	-2	0
CC(c1ccccc1)N1COc2c(cc(Cl)c3cccnc23)C1 (centres undefined)	48*	2	64*	-1
Oc1ccc(CCNc2nc(-c3ccc(N4CCOCC4)nc3)nc3c2ncn3-c2ccccc2)cc1	41*	3	12	1
O=C(COc1ccc(Br)cc1Cl)Nc1ccccc1	54*	-1	14	0
COc1ccccc1-n1c(SC)nc(O)cc1=O	6	0	2	3.9*
COc1ccc(-c2[nH]ncc2CNC(C)CCn2cccn2)cc1F (centres undefined)	-11	0	10	0
COc1ccc(S(=O)(=O)/N=C2/C=C(Nc3ccccc3OC)C(=O)c3ccccc32)cc1	-3	-2	57*	0
N#CC1=C(SCc2cccc3ccccc23)NC(=O)CC1c1ccc(Cl)cc1 (centres undefined)	-15	2	-10	0
CC(C)(C)C(=O)Nc1ccc2oc(-c3cncc(Br)c3)nc2c1	35*	2	7	0
COc1ccc(CCNc2ncnc3sc(C)cc23)cc1OC	61*	3	-10	0
COC(=O)CSC1=C(C#N)C(c2ccc(C)s2)CC(=O)N1 (centres undefined)	7	-1	10	0
COc1ccc(OC)c(NS(=O)(=O)c2ccc(SC)cc2)c1	52*	1	16	0
COc1cc(-c2cn[nH]c2)cc2c(=O)[nH]c([C@@H](N)Cc3cccc(F)c3)nc12	68*	0	-3	-1
COc1ccc(C2/C(=C(\O)c3ccc(C)cc3)C(=O)C(=O)N2c2nc3ccccc3s2)c(OC)c1 (centres undefined)	41*	-1	-10	0
COc1ccc(-c2csc(NC(=O)c3ccc(C)cc3)c2C(=O)O)cc1	47*	0	4	0
SMILES	TEAD-YAP inh	GPR151 ag	MITF primary	FBW7 activator
CCN1CCN(CC(=O)N/N=C/c2ccc(Cl)cc2)CC1	10	0	46	1
O=C1CCCN1CCn1cnc2c(NCCN3CCOCC3)nc(Nc3ccncn3)nc21	5	2	-5	0
COC(=O)c1c(N)sc(C(=O)Nc2cc(C)ccc2C)c1C	79*	-3	6	0
Cc1cc(=O)oc2cc(NC(=S)NNC(=O)C3(C)CC3(Cl)Cl)ccc12 (centres undefined)	7	0	-21	0
COC(=O)c1cccc(C(=O)Nc2ccc(I)cc2C)n1	15	-1	3	0
CCOc1cccc(/C=N/NC(=O)c2cc(-c3ccco3)[nH]n2)c1O	39*	2	29	-1
COc1ccc(N(C(C)C(=O)Nc2cc([N+](=O)[O-])ccc2OC)S(C)(=O)=O)cc1 (centres undefined)	51*	0	1	0
CCOc1ccc2nc(C)cc(Nc3cc(Cl)ccc3OC)c2c1	38*	0	0	0
COc1cccc(/C=N/NC(=O)c2cc(C(C)C)[nH]n2)c1O	49*	0	16	0
CCCNC(=O)CCS(=O)(=O)c1nc(-c2ccc(OC)cc2)cc(C(F)(F)F)n1	10	0	3	2.1*
CC(C)n1cnc2c(NCc3nc4ccccc4[nH]3)nc(Nc3ccncn3)nc21	86*	3	-8	0
CCOC(=O)c1c(C)c(C(=O)NCCCOC)c(C)n1C	1	1	4	0
CCOC(=O)c1sc2ncn(C(C)C)c(=O)c2c1C	-11	0	2	0
COc1ccc(C(=O)Nc2cnc(NC(=O)c3ccccc3)cc2C)cc1	45*	-2	-8	0
CCOC(=O)CSc1nc2c(c(=O)n1CC1CCCC1)C1(CCCC1)Cc1ccccc1-2	3	1	1	0
Nc1nonc1C(=O)N/N=C/c1ccc(O)cc1O	9	-7	94*	-1
CC(=O)CC1OC(=O)C(Br)=C1NCc1ccccc1 (centres undefined)	1	-1	11	0
CC1Cc2cc(S(=O)(=O)N(C)CC(=O)Nc3cccnc3)ccc2N1C(=O)C1CC1 (centres undefined)	39*	-1	8	0
C=CCc1ccccc1OCC(=O)N/N=C/c1ccc([N+](=O)[O-])cc1	33*	1	15	0
Cc1cc(NC(=O)c2ccc(Br)cc2)c(C)cc1O	24	2	-9	0
NC(C(=O)N1CCC(Nc2ccc3[nH]ncc3c2)CC1)c1ccc(-c2ccccc2)cc1 (centres undefined)	38*	-1	3	0
COC(=O)c1c(NC(=O)/C=C\C(=O)O)sc(Cc2ccccc2)c1C	32*	0	-5	0
CCOC(=O)C1=C(C)N=c2s/c(=C\c3ccc(OC)cc3)c(=O)n2C1c1ccccc1OC (centres undefined)	-5	0	3	0
O=C(COc1ccccc1)Nc1ccc(Oc2ccc3c(c2)C(=O)NC3=O)cc1	51*	-1	8	0
O=C(Nc1ccc(Br)cc1F)c1ccc(Cl)c([N+](=O)[O-])c1	-12	-1	18	0
SMILES	TEAD-YAP inh	GPR151 ag	MITF primary	FBW7 activator
CC1(C)O[C@]2(CCC3C4CC[C@H]5CCCC[C@]5(C)C4CC[C@@]32C)CN1C(=O)CSC1=NCCN1 (some centres undefined)	33*	2	2	0
CC(C)(C)NC(=O)Cn1nnc2c(cnn2-c2ccccc2)c1=O	2	-1	-3	0
O=C(Nc1ccc(O)cc1C(=O)O)c1ccc([N+](=O)[O-])cc1	3	-1	52*	0
COCCNC(=S)NNC(=O)CSCc1ccccc1Br	1	1	21	2.8*
CCCNC(=O)CN(Cc1ccccc1Cl)S(=O)(=O)c1ccc(C)cc1	-1	-1	11	0
COc1cc(-c2cnn3ccc(Nc4ccccc4)nc23)cc(OC)c1OC	47*	1	18	0
COC(=O)N/N=C/c1ccc(OC)cc1OC	5	0	-5	0
